Holding throughout (design): scale not given: direction of the effect not stated beside the values
The target in experiment [1] is Protein translocase subunit SecA (Escherichia coli (strain K12)) (UniProt P10408). As to the kind of experiment: Assay to Identify E. coli SecA ATPase Inhibitors. The class given is functional. Particulars: 30 µM.
For experiment [2], the target named is T1, Ubiquitin-activating enzyme e1, putative (Leishmania donovani (strain BPK282A1)) (UniProt E9BSI1).
T1 sequence (whole entry): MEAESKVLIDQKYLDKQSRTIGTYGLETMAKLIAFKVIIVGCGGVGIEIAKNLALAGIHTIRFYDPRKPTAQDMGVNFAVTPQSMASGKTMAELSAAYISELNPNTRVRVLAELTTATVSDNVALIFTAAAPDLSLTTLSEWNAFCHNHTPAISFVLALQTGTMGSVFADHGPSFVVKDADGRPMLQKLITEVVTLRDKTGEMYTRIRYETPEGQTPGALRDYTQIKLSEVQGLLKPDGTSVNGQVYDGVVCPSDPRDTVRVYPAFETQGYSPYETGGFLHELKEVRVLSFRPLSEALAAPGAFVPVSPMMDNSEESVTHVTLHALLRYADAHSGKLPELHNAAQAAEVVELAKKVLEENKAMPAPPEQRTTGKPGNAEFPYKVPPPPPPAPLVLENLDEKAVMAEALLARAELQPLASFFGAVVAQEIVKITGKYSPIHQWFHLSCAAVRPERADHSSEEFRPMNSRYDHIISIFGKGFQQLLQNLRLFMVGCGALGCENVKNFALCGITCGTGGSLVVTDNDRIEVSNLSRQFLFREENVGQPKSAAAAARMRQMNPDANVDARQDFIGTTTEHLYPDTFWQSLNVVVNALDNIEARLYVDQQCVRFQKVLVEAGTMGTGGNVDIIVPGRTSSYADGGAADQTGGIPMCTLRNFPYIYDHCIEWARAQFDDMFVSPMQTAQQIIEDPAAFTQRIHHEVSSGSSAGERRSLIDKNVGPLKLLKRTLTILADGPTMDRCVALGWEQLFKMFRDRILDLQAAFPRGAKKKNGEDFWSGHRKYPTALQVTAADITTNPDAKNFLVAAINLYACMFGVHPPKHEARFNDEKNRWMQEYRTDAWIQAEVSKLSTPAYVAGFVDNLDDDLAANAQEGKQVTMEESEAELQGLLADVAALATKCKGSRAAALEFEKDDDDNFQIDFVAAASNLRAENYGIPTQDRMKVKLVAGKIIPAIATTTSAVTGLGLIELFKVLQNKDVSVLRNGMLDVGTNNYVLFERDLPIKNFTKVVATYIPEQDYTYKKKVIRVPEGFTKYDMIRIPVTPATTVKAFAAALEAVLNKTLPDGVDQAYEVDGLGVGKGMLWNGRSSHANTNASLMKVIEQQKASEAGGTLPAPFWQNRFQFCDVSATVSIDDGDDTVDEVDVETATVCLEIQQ
As to the kind of experiment: Leishmania donovani Ubiquitin Activating Enzyme (LdE1). The class given is functional. Particulars: 30 µM.

The target in experiment [3] is AMP-activated protein kinase, AMPK (Homo sapiens) (UniProt P54646+O43741+P54619+Q9UGJ0+Q9Y478+Q13131+Q9UGI9). As to the kind of experiment: AMP-dependent Kinase enzyme assay. An in vitro enzyme assay that detects ADP turnover that is directly proportional to AMPK activity. This uses naive AMPK that is activated during the assay with MK-8722. The conditions noted are these: 30 µM. The class given is functional.

Experiment [4] has as its target Sialic acid-binding Ig-like lectin 9 (Homo sapiens) (UniProt Q9Y336). As to the kind of experiment: Hs-Siglec9 ALPHAscreen SOP 20170721. Particulars: 10 µM. On the technique in general: In Alpha technology, singlet oxygen from a donor bead excites a nearby acceptor bead.
The subject of another experiment is Trypanosoma cruzi. As to the kind of experiment: Trypanosoma cruzi phosphomannomutase and mannose-1-phosphate guanylyltransferase assay. The class given is functional. Particulars: 10 µM.
For experiment [5], the target named is T2, Arginase-2, mitochondrial (Homo sapiens) (UniProt P78540).
T2 sequence (whole entry): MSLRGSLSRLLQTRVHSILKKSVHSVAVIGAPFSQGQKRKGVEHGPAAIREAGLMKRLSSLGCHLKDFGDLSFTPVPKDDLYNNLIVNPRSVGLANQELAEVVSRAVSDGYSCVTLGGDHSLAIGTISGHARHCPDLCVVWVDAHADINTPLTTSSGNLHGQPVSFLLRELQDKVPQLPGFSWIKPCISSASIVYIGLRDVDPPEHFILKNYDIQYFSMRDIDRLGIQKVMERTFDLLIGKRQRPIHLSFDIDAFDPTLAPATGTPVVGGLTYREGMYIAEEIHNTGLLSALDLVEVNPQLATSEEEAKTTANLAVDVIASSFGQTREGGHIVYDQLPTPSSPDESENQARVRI
The experiment in a line: in vitro enzyme assay to detect the production of urea directly proportional to the activity of Arginase II. Note: in the data most compounds retested in dose-response had high values. The class given is functional. Particulars: 33.3 µM.

Experiment [6] has as its target T3, Proteasome subunit beta (Trypanosoma cruzi) (UniProt O96673).
T3 sequence (whole entry): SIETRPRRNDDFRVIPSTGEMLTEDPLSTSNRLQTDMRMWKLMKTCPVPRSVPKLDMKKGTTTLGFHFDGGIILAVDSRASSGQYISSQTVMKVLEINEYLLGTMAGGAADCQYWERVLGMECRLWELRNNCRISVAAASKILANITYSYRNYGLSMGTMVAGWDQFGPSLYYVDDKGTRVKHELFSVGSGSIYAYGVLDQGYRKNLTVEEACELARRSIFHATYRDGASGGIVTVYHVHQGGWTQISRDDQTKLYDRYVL
As to the kind of experiment: Trypanosoma cruzi proteasome chymotrypsin-like activity (TcProtChymo) assay. Note: in the data most compounds retested in dose-response had high values. The class given is functional. The conditions noted are these: 9.37 µM.

The species entered for another experiment is Homo sapiens. As to the kind of experiment: To identify inhibition of the IFN signalling (Jak-Stat) pathway via expression of an eGFP reporter gene under the control of an IFN-stimulated response element (ISRE) containing MxA promoter. The class given is functional. The conditions noted are these: 30 µM. A general note: Reporter assays use an easily measured gene product as a stand-in for the process of interest.

Experiment [7] concerns the target T4, Tyrosyl-tRNA synthetase, putative (Trypanosoma cruzi (strain CL Brener)) (UniProt Q4DSP6).
T4 sequence (whole entry): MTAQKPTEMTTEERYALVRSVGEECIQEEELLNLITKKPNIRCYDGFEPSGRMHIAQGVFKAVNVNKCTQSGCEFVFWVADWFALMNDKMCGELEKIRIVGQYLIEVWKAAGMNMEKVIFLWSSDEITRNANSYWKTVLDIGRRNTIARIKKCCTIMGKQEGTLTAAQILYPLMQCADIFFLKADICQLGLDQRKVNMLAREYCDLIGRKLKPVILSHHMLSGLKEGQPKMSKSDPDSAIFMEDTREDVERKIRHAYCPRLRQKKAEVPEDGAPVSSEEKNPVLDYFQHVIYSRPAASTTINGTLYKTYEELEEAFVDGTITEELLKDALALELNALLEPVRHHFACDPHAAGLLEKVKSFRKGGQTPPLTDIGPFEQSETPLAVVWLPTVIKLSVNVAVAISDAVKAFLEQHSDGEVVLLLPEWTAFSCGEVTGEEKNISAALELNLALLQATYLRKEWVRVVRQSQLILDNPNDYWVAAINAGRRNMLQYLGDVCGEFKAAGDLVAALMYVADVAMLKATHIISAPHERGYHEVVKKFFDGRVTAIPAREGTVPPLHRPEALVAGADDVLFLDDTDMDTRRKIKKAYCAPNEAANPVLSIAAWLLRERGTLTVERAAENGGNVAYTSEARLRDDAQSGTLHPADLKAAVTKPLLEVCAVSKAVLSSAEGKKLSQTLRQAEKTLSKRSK
As to the kind of experiment: Trypanosoma cruzi tyrosyl tRNA synthetase (TcYRS) _High Tyrosine SOP. Note: in the data most compounds retested in dose-response had high values. The class given is functional. Particulars: 30 µM.

The target of experiment [8] is T4, Tyrosyl-tRNA synthetase, putative (Trypanosoma cruzi (strain CL Brener)). The experiment in a line: Trypanosoma cruzi tyrosyl tRNA synthetase (TcYRS) SOP. The class given is functional. Particulars: 30 µM.
Experiment [9] addresses Chromo domain-containing protein 1 (Saccharomyces cerevisiae (strain ATCC 204508 / S288c) (Baker's yeast)) (UniProt P32657). The experiment in a line: ScCHD-1 Enzyme Inhibition Assay. Note: in the data most compounds retested in dose-response had high values. The class given is functional. The conditions noted are these: 30 µM.

Among the data in ChEMBL document CHEMBL3988442, “University of Dundee, Small-Polar-MMV Screening Library” (2021) are Percent Effect values, retold here.

For some assays here: Potency and affinity values are given separately.

Chromo domain-containing protein 1 (Saccharomyces cerevisiae (strain ATCC 204508 / S288c) (Baker's yeast)), sequence (P32657 whole entry, the tested form may be a part): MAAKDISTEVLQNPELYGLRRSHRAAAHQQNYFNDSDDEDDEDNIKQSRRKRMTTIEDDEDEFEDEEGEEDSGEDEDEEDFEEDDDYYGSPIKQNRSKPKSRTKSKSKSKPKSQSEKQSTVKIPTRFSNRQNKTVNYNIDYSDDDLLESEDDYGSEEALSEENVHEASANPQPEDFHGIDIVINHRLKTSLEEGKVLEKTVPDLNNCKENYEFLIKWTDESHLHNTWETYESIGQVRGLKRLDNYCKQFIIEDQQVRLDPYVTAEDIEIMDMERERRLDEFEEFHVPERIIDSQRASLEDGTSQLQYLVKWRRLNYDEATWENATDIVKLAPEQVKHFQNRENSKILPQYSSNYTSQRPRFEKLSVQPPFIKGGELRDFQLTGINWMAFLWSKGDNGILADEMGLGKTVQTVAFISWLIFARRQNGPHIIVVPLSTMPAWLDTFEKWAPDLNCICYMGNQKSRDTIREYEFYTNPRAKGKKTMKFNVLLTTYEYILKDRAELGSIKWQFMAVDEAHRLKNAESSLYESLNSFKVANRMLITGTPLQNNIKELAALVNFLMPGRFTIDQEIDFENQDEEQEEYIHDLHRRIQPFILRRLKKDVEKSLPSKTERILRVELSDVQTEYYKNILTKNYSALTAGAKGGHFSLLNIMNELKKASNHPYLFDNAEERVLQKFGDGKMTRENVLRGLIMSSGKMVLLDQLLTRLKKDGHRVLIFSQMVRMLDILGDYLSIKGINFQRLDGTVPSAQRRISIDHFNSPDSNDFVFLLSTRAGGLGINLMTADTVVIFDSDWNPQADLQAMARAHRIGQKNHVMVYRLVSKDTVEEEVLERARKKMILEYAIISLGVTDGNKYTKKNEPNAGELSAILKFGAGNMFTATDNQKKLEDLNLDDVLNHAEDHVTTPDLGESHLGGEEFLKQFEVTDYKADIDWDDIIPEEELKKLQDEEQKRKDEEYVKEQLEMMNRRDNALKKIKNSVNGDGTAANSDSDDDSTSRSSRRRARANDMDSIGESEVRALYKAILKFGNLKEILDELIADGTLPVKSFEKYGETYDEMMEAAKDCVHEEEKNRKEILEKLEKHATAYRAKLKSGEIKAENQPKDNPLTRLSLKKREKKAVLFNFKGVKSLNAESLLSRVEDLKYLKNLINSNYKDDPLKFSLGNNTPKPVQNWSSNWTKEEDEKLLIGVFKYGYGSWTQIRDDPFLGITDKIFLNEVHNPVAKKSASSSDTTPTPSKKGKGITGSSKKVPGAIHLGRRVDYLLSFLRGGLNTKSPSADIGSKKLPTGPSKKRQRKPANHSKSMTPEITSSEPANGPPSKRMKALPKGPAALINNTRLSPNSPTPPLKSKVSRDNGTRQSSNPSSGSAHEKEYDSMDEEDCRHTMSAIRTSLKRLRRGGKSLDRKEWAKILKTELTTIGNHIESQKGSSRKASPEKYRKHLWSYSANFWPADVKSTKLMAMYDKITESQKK
Protein translocase subunit SecA (Escherichia coli (strain K12)), sequence (P10408 whole entry): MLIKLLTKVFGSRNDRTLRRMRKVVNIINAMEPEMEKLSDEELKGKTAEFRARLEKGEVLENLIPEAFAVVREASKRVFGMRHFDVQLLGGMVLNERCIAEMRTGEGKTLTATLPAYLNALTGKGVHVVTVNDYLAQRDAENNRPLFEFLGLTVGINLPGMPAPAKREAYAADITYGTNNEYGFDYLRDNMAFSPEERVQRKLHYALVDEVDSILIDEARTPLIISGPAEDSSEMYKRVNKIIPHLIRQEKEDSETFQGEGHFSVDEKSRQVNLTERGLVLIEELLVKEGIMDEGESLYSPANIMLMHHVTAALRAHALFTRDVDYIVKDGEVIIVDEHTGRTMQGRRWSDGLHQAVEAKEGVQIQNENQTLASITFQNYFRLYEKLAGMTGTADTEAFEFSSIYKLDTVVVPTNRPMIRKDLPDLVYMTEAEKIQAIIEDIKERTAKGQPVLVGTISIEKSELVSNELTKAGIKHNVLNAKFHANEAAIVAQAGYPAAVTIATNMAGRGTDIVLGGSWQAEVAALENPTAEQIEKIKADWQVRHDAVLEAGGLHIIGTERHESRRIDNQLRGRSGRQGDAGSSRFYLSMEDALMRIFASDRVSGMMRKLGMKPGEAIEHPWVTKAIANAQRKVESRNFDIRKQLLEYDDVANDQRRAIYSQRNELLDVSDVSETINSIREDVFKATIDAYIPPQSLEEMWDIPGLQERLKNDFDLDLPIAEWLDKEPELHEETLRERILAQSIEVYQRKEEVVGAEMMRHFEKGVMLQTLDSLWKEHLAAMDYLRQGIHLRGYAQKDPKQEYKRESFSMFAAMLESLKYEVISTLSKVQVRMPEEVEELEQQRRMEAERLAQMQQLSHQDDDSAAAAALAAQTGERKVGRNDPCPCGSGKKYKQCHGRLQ
Sialic acid-binding Ig-like lectin 9 (Homo sapiens), sequence (Q9Y336 whole entry): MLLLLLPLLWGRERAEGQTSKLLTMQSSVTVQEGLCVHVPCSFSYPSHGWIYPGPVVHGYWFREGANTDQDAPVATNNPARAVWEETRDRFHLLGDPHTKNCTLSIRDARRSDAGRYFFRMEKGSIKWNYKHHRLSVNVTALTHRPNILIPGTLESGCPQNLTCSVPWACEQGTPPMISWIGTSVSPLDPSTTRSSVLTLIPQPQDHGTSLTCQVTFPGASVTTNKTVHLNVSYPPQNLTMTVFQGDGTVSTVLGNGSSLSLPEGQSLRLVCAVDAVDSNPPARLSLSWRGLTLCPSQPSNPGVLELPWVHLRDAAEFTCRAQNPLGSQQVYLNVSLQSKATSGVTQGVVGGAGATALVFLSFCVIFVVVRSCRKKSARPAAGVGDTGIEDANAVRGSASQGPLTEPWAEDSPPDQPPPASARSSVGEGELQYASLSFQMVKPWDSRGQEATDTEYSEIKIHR

On to `COc1cccc(OCC2CCCN(C(=O)c3cnc(C)nc3O)C2)c1` (stereo not given), for which the Percent Effect in [1] was 0.517%; in experiment [2] it was 8.11%; in experiment [3] it was -1.51%; in experiment [4], 13.5%; in the experiment with Trypanosoma cruzi it was 5.02%; in experiment [5], 11.9%. Also, the Percent Effect was 7.24% in experiment [6]; -19% in the experiment listed under Homo sapiens; 7.94% in [7]; 17.1% in experiment [8]; -2.95% in [9].
`O=C(Nc1ccc(F)cc1)N1C[C@H]2CC[C@@H]1CN(Cc1cccnc1)C2`: the Percent Effect was -3.11% in [1]; 11% in [2]; 4.71% in [3]; -2.61% in experiment [4]; -2.15% in the experiment with Trypanosoma cruzi; 4.54% in [5]. For the same compound, the Percent Effect is 13.3% in [6]; 9.03% in the experiment listed under Homo sapiens; 10.8% in experiment [7]; 20% in [8]; -5.73% in experiment [9].
Consider `COc1cc(CCC(C)O)c(OC)c2c1OCO2` (stereo not given), for which the Percent Effect in experiment [1] is -5.08%; in [2] it was -1.33%; in experiment [3] it was -4.24%; in experiment [4], -3.72%; in the experiment on Trypanosoma cruzi, -4.13%; in experiment [5], -6.51%. Also, the Percent Effect is 11.5% in experiment [6]; -0.862% in the experiment filed under Homo sapiens; -1.06% in experiment [7]; 0% in experiment [8]; -6.82% in experiment [9].
For `CO[C@H]1CO[C@@]2(CCCN(C(=O)C3=CCCCC3)C2)C1`, the Percent Effect is -5.62% in [1]; 13.3% in experiment [2]; 1.22% in [3]; -1.82% in [4]; 1.35% in the experiment with Trypanosoma cruzi; -47.5% in experiment [5]. In addition, the Percent Effect in experiment [6] was 8.03%; in the experiment filed under Homo sapiens it was 0.996%; in experiment [7] it was 3.12%; in experiment [8], 2.5%; in experiment [9] it was -8%.
For `Cc1ccc(CN2CC[C@H]3[C@@H]2CCC(=O)N3CCN2CCCC2)s1`, the Percent Effect is -1.28% in experiment [1]; 10.7% in experiment [2]; 8.56% in [3]; -12.2% in experiment [4]; -8.27% in the experiment with Trypanosoma cruzi; -3.03% in experiment [5]. Besides, the Percent Effect in [6] is 10.5%; in the experiment listed under Homo sapiens, 7.46%; in experiment [7], -3.19%; in experiment [8], 1.28%; in experiment [9] it was -2.35%.
Turning to `Cc1noc(CCCC(=O)NC(C)c2ccccn2)n1` (stereo not given), the Percent Effect is -1.78% in [1]; 18.4% in [2]; -1.11% in experiment [3]; 2.7% in [4]; 3.01% in the experiment on Trypanosoma cruzi; 2.68% in experiment [5]. In addition, the Percent Effect in experiment [6] was 6.52%; in the experiment listed under Homo sapiens it was 3.32%; in experiment [7], 10.3%; in [8] it was 21.9%; in experiment [9], -13.2%.
Consider `Cn1cc(-c2ncnc3c2CCN(C(=O)N2CCOCC2)CC3)cn1`, for which the Percent Effect was -2.9% in experiment [1]; 0% in [2]; -3.79% in experiment [3]; 15.2% in [4]; 3.03% with Trypanosoma cruzi; 1.24% in experiment [5]. Also, the Percent Effect in experiment [6] was 9.53%; in the experiment listed under Homo sapiens, -0.161%; in [7], 1.07%; in [8] it was 8.64%; in experiment [9] it was -11.6%.
Take `Cc1nn(C)c(C)c1-c1cncc(C2CCN(S(C)(=O)=O)CC2)n1`: the Percent Effect in [1] is 0.332%; in [2], -2.67%; in experiment [3] it was 22.7%; in experiment [4], 4.44%; in the experiment on Trypanosoma cruzi it was -1.77%; in experiment [5] it was 2.1%. In addition, the Percent Effect in experiment [6] is -3.96%; in the experiment filed under Homo sapiens, 25.6%; in experiment [7] it was 3.19%; in experiment [8] it was 3.85%; in experiment [9], 0.849%.
As to `O=C(NCc1ccc(-n2cncn2)nc1)c1ccoc1`, the Percent Effect in experiment [1] is -8.93%; in experiment [2], 0%; in [3] it was -18.3%; in experiment [4], 31.6%; with Trypanosoma cruzi, 11.6%; in [5], -10.4%. Further, the Percent Effect was 0.901% in [6]; 3.65% in the experiment filed under Homo sapiens; 4.43% in experiment [7]; 18.5% in experiment [8]; -15.1% in experiment [9].
Turning to `O=C(Cc1ccsc1)N1CCCC(c2n[nH]c3nccnc23)C1` (stereo not given), the Percent Effect in experiment [1] was -5.56%; in [2] it was 14.9%; in experiment [3], 11.9%; in experiment [4], -1.03%; in the experiment on Trypanosoma cruzi, 4.94%; in [5] it was -1.16%. In addition, the Percent Effect in experiment [6] was 15.9%; in the experiment listed under Homo sapiens it was 17.3%; in [7], 2.15%; in experiment [8], 9.09%; in experiment [9] it was -4.76%.
